{"source": "PubChem BioAssay (Tox21)", "note": "Records with an inconclusive call do not appear. Entries that show only a call come without a potency. The source made the active and inactive calls. Calls come from the whole dose curve. Potency is the fitted concentration of half-maximal effect."}
{"assay": "qHTS assay to identify small molecule agonists of the hypoxia (HIF-1) signaling pathway - cell viability counter screen (AID 1224844); note: nearly all actives have a fitted effect of over 50% in size", "conditions": "HRE-bla ME-180 viability, CellTiter-Glo luminescence, 17 h; series mostly up to 76.8 µM", "excerpt": "National Center for Advancing Translational Sciences [NCATS]\nNIH Chemical Genomics Center [NCGC]\nU.S. Environmental Protection Agency [EPA]\nNational Institutes of Environmental Health Sciences [NIEHS]\nNational Toxicology Program [NTP]\nU.S. Food and Drug Administration [FDA]\nHypoxia-inducible factor-1 (HIF-1) is the major hypoxia-regulated transcription factor that controls cellular responses to low oxygen concentration. HIF-1 is composed of two subunits: hypoxia responsive HIF-1-alpha and constitutively expressed HIF-1-beta, which is also known as aryl hydrocarbon receptor nuclear translocator. During hypoxic conditions, HIF-1-alpha heterodimerizes with HIF-1-beta and translocates into the nucleus where the HIF-1 complex binds to the hypoxia-response element (HRE) and activates expression of target genes such as VEGF (vascular endothelial growth factor). The HIF-1 pathway is essential to normal growth and development, and is involved in the pathophysiology of cancer, inflammation, and ischemia.\nUsing a beta-lactamase reporter-gene under control of the hypoxia response element, a cell-based assay [CellSensor(TM) HRE-bla ME-180 from Life Technologies, Carlsbad, CA] was used to measure hypoxia-induced signaling. Tox21 10K library compounds were measured for their ability to induce the reporter gene activity. The cytotoxicity of the Tox21 compound library against HRE-bla ME-180 cell line was tested in parallel by measuring cell viability using CellTiter-Glo assay (Promega, Madison, WI) in the same assay wells.\nTox21 Assay Protocol Summary:\nHRE-bla ME-180 cells were dispensed at 2,000 cells per well in 6 uL of assay medium containing 0.5% dialyzed FBS into black wall/clear-bottom 1536-well plates using a Multidrop Combi (Thermo Scientific, Waltham, MA) dispenser. After the assay plates were incubated at 37C and 5% CO2 for 5 hrs, 23 nL of compounds dissolved in DMSO, positive controls or DMSO only was transferred to each well of the assay plate using a Pintool station (Kalypsys, San Diego, CA). The assay plates were incubated at 37C and 5% CO2 for 17 hrs. One uL of LiveBLAzerTM B/G FRET substrate (CCF4-AM) (Life Technologies) was added to each well using a Flying Reagent Dispenser (FRD, Aurora Discovery, San Diego, CA). After 2 hr incubation at room temperature, fluorescence intensity (405 nm excitation, 460 nm and 530 nm emissions) was measured using an Envision plate reader (PerkinElmer, Shelton, CT). For cytotoxicity, 4 ul/well of CellTiter-Glo reagent was added into the assay plates using an FRD. After 30 min incubation at room temperature, the luminescence intensity was measured using a ViewLux plate reader (PerkinElmer)."}
{"compound": "CCCC(=O)OCCC(C)C", "Potency": "inactive"}
{"compound": "CCOCCn1c(N2CCCN(C)CC2)nc2ccccc21", "Potency": "inactive"}
{"compound": "CCOc1cc(OCC)c(C(C)=O)cc1OCC", "Potency": "inactive"}
{"compound": "Clc1ccccc1-c1nc(-c2ccncc2)no1", "Potency": "inactive"}
{"compound": "CCn1nc(Cc2ccccc2)cc1C1CCN(C[C@H]2C[C@H](N(C)[C@@H](C(=O)O)C(C)C)C[C@@H]2c2cccc(F)c2)CC1", "Potency": "inactive"}
{"compound": "CC1(C)CC(=O)CC(C)(C)N1", "Potency": "inactive"}
{"compound": "Clc1cccc(C(c2ccc3nc[nH]c3c2)n2ccnc2)c1", "note": "(stereo not given)", "Potency": "inactive"}
{"compound": "C[C@H](N)C(=O)N[C@@H](C)C(=O)NC1[C@H]2CN(c3nc4c(cc3F)c(=O)c(C(=O)O)cn4-c3ccc(F)cc3F)C[C@@H]12", "note": "(stereo not given in full)", "Potency": "inactive"}
{"compound": "COC=O", "activity change, negative = cytotoxicity": "10.2% [at 6.97 µM] (inactive)"}
{"compound": "Cc1ccc(NC=O)c(C)c1", "Potency": "inactive"}
{"compound": "CC(=O)c1cccnc1", "Potency": "inactive"}
{"compound": "Cc1c(Nc2ncccc2C(=O)O)cccc1C(F)(F)F", "Potency": "inactive"}
{"compound": "NC(=O)c1ccccc1C(N)=O", "Potency": "49.2 µM (active)"}
{"compound": "CCCCCC1CCC(=O)O1", "note": "(stereo not given)", "Potency": "inactive"}
{"compound": "CC(CC(C#N)(c1ccccc1)C(C)C)N(C)C", "note": "(stereo not given)", "Potency": "inactive"}
{"compound": "O=C(OCCCCCOC(=O)c1ccccc1)c1ccccc1", "Potency": "inactive"}
{"compound": "c1ccc(-c2ccc(-c3ccccc3)cc2)cc1", "activity change, negative = cytotoxicity": "1.63% [at 15.8 µM] (inactive)"}
{"compound": "O=C1c2ccccc2C(=O)C1c1ccc2ccccc2n1", "Potency": "inactive"}
{"compound": "CCCCCO", "Potency": "inactive"}
{"compound": "CCOC(OCC)OCC", "Potency": "inactive"}
{"compound": "CC(C)=CCCC(C)C=O", "note": "(stereo not given)", "Potency": "inactive"}
{"compound": "CCCc1nc(C)c2c(=O)[nH]c(-c3cc(S(=O)(=O)N4CCN(CC)CC4)ccc3OCC)nn12", "Potency": "inactive"}
{"compound": "Nc1ncnc2c1ncn2[C@@H]1O[C@H](CO)[C@@H](O)[C@H]1O", "Potency": "inactive"}
{"compound": "Nc1ccc(-c2ccc(F)cc2)cc1", "Potency": "inactive"}
{"compound": "CCOc1ccc2c(c1)C(C)CC(C)(C)N2", "note": "(stereo not given)", "Potency": "inactive"}
{"compound": "COc1cc(CNC(=O)CCCC/C=C/C(C)C)ccc1O", "Potency": "inactive"}
{"compound": "CC(C(=O)O)c1ccc2c(c1)Cc1cccnc1O2", "note": "(stereo not given)", "Potency": "inactive"}
{"compound": "COC(=O)Cc1cccc2ccccc12", "Potency": "inactive"}
{"compound": "COc1ccc(CN(CCN(C)C)c2ncccn2)cc1", "Potency": "inactive"}
{"compound": "CO[C@@H]1COCC[C@@H]1N[C@@H]1CC[C@@](C(=O)N2CCc3ncc(C(F)(F)F)cc3C2)(C(C)C)C1", "Potency": "inactive"}
{"compound": "O=C(c1ccco1)N1CCNCC1", "Potency": "inactive"}
{"compound": "Sc1nc(S)nc(S)n1", "Potency": "inactive"}
{"compound": "C[Si](C)(C)O[Si](C)(C)O[Si](C)(C)C", "Potency": "inactive"}
{"compound": "CC1=C(C)C(=O)C(CCCCC#CCCCC#CCO)=C(C)C1=O", "Potency": "inactive"}
{"compound": "CO[C@@H]1[C@@H](O[C@@H]2O[C@H](C)[C@@H](O[C@H]3C[C@@](C)(O)[C@@H](O)[C@H](C)O3)[C@H](N(C)C)[C@H]2O)[C@@H](CC=O)C[C@@H](C)[C@@H](O[C@@H]2CC[C@H](N(C)C)[C@@H](C)O2)/C=C/C=C/C[C@@H](C)OC(=O)C[C@H]1OC(C)=O", "Potency": "inactive"}
{"compound": "CCc1cnc(C(=O)O)c(C(=O)O)c1", "Potency": "inactive"}
{"compound": "FC1(F)C(F)(F)C(F)(F)C2(F)C(F)(C1(F)F)C(F)(F)C(F)(F)C1(F)C(F)(F)C(F)(F)C(F)(F)C(F)(F)C12F", "note": "(stereo not given)", "Potency": "inactive"}
{"compound": "COC(=O)/C=C/C(C)=C\\C=C\\C(C)=C\\C=C\\C=C(C)\\C=C\\C=C(C)\\C=C\\C(=O)O", "Potency": "inactive"}
{"compound": "CC(C)=CCC[C@H](C)CCO", "Potency": "inactive"}
{"compound": "CC(C)NC(=O)c1ccccc1N", "Potency": "inactive"}
